Assay [1] in a line: qHTS assay to identify small molecule antagonists of the glucocorticoid receptor (GR) signaling pathway - cell viability counter screen (AID 720693; also: nearly all actives have a fitted effect of over 55% in size). (In qHTS, concentration-response curves come from the screen itself.)
Assay [2] can be described thus: qHTS assay for identifying genotoxic compounds that show differential cytotoxicity against isogenic chicken DT40 cell lines with known DNA damage response pathways - wild type cell line (AID 743012). Also: nearly all actives have a fitted effect of over 60% in size. Also: potency is read from the fitted curve at half-maximal effect. In short, it runs like this: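 Wild type DT40, 300 cells/well, ~0.5 h settle at 37 C/5% CO2; compounds in DMSO added by pintool; 40 h at 37 C/5% CO2; CellTiter-Glo, 30 min RT; luminescence.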

Assay [3] in a line: qHTS assay for identifying genotoxic compounds that show differential cytotoxicity against isogenic chicken DT40 cell lines with known DNA damage response pathways - Rev3 mutant cell line (AID 743014). Also: nearly all actives have a fitted effect of over 55% in size. Also: potency is read from the fitted curve at half-maximal effect.
A short description of assay [4]: qHTS assay for identifying genotoxic compounds that show differential cytotoxicity against isogenic chicken DT40 cell lines with known DNA damage response pathways - Rad54/Ku70 mutant cell line (AID 743015). Also: nearly all actives have a fitted effect of over 60% in size. Also: potency is read from the fitted curve at half-maximal effect.
A short description of assay [5]: qHTS assay to identify small molecule antagonists of the androgen receptor (AR) signaling pathway - cell viability counter screen (AID 743033; also: nearly all actives have a fitted effect of over 45% in size).
Assay [6] in a line: qHTS assay to identify small molecule antagonists of the androgen receptor (AR) signaling pathway using the MDA cell line - cell viability counter screen (AID 743041; also: nearly all actives have a fitted effect of over 45% in size; also: potency is read from the fitted curve at half-maximal effect). In short, it runs like this:
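MDA-kb2 AR-luc human breast carcinoma cells (MMTV-luciferase, AR/GR responsive) were treated with compounds plus R1881 agonist for 16 h at 37 °C. Viability was read as CellTiter-Fluor fluorescence in the same wells as the reporter assay.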

For assay [7], the target named is Androgen receptor (Homo sapiens) (UniProt P10275). As to the kind of experiment: qHTS assay to identify small molecule agonists of the androgen receptor (AR) signaling pathway using the MDA cell line (AID 743040; also: nearly all actives have a fitted effect of over 20% in size). In short, it runs like this:
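MDA-kb2 breast carcinoma cells stably carrying an MMTV-driven luciferase reporter (AR- and GR-responsive) were seeded and held 5 h at 37C, 0% CO2, then exposed to compounds in DMSO for 16 h. Luminescence was read 30 min after ONE-Glo addition.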

The target is the same in assay [8]. As to the kind of experiment: qHTS assay to identify small molecule antagonists of the androgen receptor (AR) signaling pathway using the MDA cell line (AID 743042; also: nearly all actives have a fitted effect of over 55% in size). In short, it runs like this:
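MDA-kb2 cells (human breast carcinoma, stably carrying an MMTV-luciferase reporter responsive to AR and GR) were plated at 3,000 cells/well and preincubated 5 hr at 37C, then given compound plus R1881 agonist for 16 h. ONE-Glo luminescence was read.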

SMILES strings stand for the structures. Values joined by “and” are separate entries in the source; they are usually repeats but may differ in a detail not shown here. Equal entries are not always repeated. Results filed as inconclusive are left out. Active and inactive are the calls of the source. Calls follow the shape of the dose curve; as a rule, active = well fitted curve in the direction sought with a large enough effect in the repeat runs; inconclusive = weak or mixed curves; inactive = no such curve, though single readings can be large; an effect the other way counts as inactive or inconclusive.

Sequence of Androgen receptor (Homo sapiens) (P10275 whole entry, looked up): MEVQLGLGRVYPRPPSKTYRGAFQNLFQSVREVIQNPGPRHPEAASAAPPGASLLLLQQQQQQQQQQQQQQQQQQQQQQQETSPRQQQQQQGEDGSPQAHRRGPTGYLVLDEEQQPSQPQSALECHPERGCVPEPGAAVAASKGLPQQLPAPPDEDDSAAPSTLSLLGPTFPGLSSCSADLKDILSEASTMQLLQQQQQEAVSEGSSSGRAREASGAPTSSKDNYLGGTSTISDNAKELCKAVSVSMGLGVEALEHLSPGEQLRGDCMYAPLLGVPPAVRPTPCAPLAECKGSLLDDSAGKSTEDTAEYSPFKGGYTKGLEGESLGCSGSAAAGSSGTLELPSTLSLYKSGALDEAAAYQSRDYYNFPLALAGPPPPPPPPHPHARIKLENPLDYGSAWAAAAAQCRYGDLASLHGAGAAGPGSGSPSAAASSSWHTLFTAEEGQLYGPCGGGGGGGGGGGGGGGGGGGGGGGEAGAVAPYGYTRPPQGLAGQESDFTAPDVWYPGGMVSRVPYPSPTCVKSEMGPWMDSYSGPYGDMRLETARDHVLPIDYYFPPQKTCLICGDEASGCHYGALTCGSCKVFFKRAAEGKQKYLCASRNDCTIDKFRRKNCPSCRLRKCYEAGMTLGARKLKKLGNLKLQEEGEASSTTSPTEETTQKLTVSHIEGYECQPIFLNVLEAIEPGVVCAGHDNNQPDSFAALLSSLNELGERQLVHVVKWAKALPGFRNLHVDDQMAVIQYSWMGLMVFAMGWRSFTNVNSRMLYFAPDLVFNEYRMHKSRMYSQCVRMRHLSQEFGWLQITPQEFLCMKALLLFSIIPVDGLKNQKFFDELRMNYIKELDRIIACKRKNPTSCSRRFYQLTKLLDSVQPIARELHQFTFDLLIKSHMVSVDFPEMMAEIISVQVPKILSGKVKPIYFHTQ

For the compound `C=C[Si](OCC)(OCC)OCC`, the Potency entry in assay [1], in assay [2], in assay [3], in assay [4], in assay [5] and in assay [6] was “inactive” throughout.

Turning to `O=C(O)c1c2ccccc2cc2ccccc12`, the Potency result in assay [1], in assay [2], in assay [3], in assay [4], in assay [5] and in assay [6] was “inactive” throughout.

In the case of `O=C(O)COCC(=O)O`, the Potency result in assay [1], in assay [2], in assay [3], in assay [4], in assay [5] and in assay [6] was “inactive” each time.

`Oc1ccc(CCNCCCCCCNCCc2ccccc2)cc1O`: the Potency entry in assay [1], in assay [5] and in assay [6] was “inactive” each time. Moreover, the Potency in assay [2] was 13.3 µM (active); in assay [3] it was 29.8 µM (active); in assay [4], 26.6 µM (active).

For `CC1=C(C)C(=O)C(C(CCCCCC(=O)O)c2ccccc2)=C(C)C1=O` (stereo not drawn), the Potency result in assay [1], in assay [2], in assay [3], in assay [4], in assay [5] and in assay [6] was “inactive” in each case.

In the case of `COc1cc(CNC(=O)CCCC/C=C/C(C)C)ccc1O`, the Potency result in assay [1], in assay [2], in assay [3], in assay [4], in assay [5] and in assay [6] was “inactive” in each case.

For the compound `CC(=O)CC/C=C(\C)CC/C=C(\C)CC/C=C(\C)CCC=C(C)C`, the Potency entry in assay [1], in assay [2], in assay [3], in assay [4], in assay [5] and in assay [6] was “inactive” each time.

In the case of `O=C(O)CNc1ccccc1`, the Potency result in assay [1], in assay [2], in assay [3], in assay [4], in assay [5] and in assay [6] was “inactive” each time.

Turning to `Nc1nc(Cl)nc2c1ncn2[C@H]1C[C@H](O)[C@@H](CO)O1`, the Potency entry in assay [1], in assay [5] and in assay [6] was “inactive” in each case. Besides, the Potency in assay [2] is 13.3 nM (active) and 1.9 nM (active); in assay [3] it was 16.8 nM (active) and 1.7 nM (active); in assay [4], 21.1 nM (active) and 2.7 nM (active).

With `C/C=C1\[C@H]2C=C(C)C[C@]1(N)c1ccc(=O)[nH]c1C2`, the Potency result in assay [1], in assay [2], in assay [3], in assay [4], in assay [5] and in assay [6] was “inactive” each time.

`Cc1ccc(NC=O)c(C)c1`: the Potency entry in assay [1], in assay [2], in assay [3], in assay [4], in assay [5] and in assay [6] was “inactive” throughout.

As for `Cc1c(-c2cccnc2)c2ccccc2n1CCCCC(=O)O`, the Potency result in assay [1], in assay [2], in assay [4], in assay [5] and in assay [6] was “inactive” throughout. Further, in assay [3], the Potency was 30.6 µM (active).

`CC(O)C(C)O` (stereo not drawn): the Potency entry in assay [1], in assay [2], in assay [3], in assay [4], in assay [5] and in assay [6] was “inactive” in each case.

In the case of `O=[N+]([O-])c1ccccc1CCO`, the Potency entry in assay [1], in assay [2], in assay [3], in assay [4], in assay [5] and in assay [6] was “inactive” in each case.

As for `C1=COCCC1`, the Potency result in assay [1], in assay [2], in assay [3], in assay [4], in assay [5] and in assay [6] was “inactive” each time.

Turning to `CC(C)(O)C(=O)O`, the Potency result in assay [1], in assay [2], in assay [3], in assay [4], in assay [5] and in assay [6] was “inactive” in each case.

Consider `Clc1nc2ccccc2nc1Cl`, for which the Potency entry in assay [1], in assay [2], in assay [3], in assay [4], in assay [5] and in assay [6] was “inactive” each time.

On to `CC(=O)Nc1ccccc1O`, for which the Potency entry in assay [1], in assay [2], in assay [3], in assay [4], in assay [5] and in assay [6] was “inactive” in each case.

`CC(=O)c1cccnc1`: the Potency entry in assay [1], in assay [2], in assay [3], in assay [4], in assay [5] and in assay [6] was “inactive” each time.

Turning to `C=CCCC`, the Potency entry in assay [1], in assay [2], in assay [3], in assay [4], in assay [5] and in assay [6] was “inactive” each time.

On to `O=C1OC(=O)C2CC=CCC12` (stereo not drawn), for which the Potency result in assay [1], in assay [2], in assay [3], in assay [4] and in assay [6] was “inactive” each time.

Regarding `C/C(=C\C(C)CC(C)CC(C)C)C1CC(=O)OC1=O` (stereo not drawn), the Potency entry in assay [1], in assay [2], in assay [3], in assay [4], in assay [5] and in assay [6] was “inactive” each time.

As to `CC(C)=CCC[C@H](C)CCO`, the Potency result in assay [1], in assay [5] and in assay [6] was “inactive” throughout. The Potency in assay [2] is 54.5 µM (active); in assay [3] it was 48.6 µM (active); in assay [4] it was 19.3 µM (active).

Regarding `CC1=CC(=C(c2ccc(N)cc2)c2ccc(N)cc2)C=CC1=N`, in assay [1], the Potency entry is “inactive”. The Potency in assay [2] is 5.31 µM (active); in assay [3], 5.96 µM (active) and 3.1 µM (active); in assay [4] it was 5.96 µM (active); in assay [6], 7.5 µM (active).

For `CC(COc1ccccc1)NC(C)C(O)c1ccc(O)cc1` (stereo not drawn), the Potency entry in assay [1], in assay [2], in assay [3], in assay [4], in assay [5] and in assay [6] was “inactive” each time.

As to `Cc1cccc(C)c1NC(=O)CN1CCCC1`, the Potency entry in assay [1], in assay [2], in assay [3], in assay [4], in assay [5] and in assay [6] was “inactive” in each case.

For `OCCc1ccncc1`, the Potency result in assay [1], in assay [2], in assay [3], in assay [4] and in assay [6] was “inactive” throughout.

`CC(=O)S[C@H](C(=O)N[C@H]1Cc2ccccc2[C@H]2CCC[C@@H](C(=O)O)N2C1=O)C(C)C`: the Potency result in assay [1], in assay [2], in assay [3], in assay [4] and in assay [6] was “inactive” in each case.

Take `CC(C(=O)O)c1ccc2c(c1)Cc1cccnc1O2` (stereo not drawn): the Potency result in assay [1], in assay [2], in assay [3], in assay [4], in assay [6] and in assay [8] was “inactive” each time. For the same compound, in assay [7], the compound was called inactive.

For the compound `Cc1c(Nc2ncccc2C(=O)O)cccc1C(F)(F)F`, the Potency result in assay [1], in assay [3] and in assay [6] was “inactive” each time. Besides, the Potency in assay [2] is 12.7 µM (active); in assay [4], 11.4 µM (active).

Regarding `CC1=C(C)C(=O)C(CCCCC#CCCCC#CCO)=C(C)C1=O`, the Potency result in assay [1], in assay [5] and in assay [6] was “inactive” each time. Further, the Potency is 8.41 µM (active) in assay [2], 10.6 µM (active) in assay [3] and 11.9 µM (active) in assay [4].

Turning to `CC(=O)Oc1cccc2c1C(=O)c1c(OC(C)=O)cc(C(=O)O)cc1C2=O`, the Potency entry in assay [1], in assay [2], in assay [3], in assay [4] and in assay [8] was “inactive” throughout. Further, in assay [7], the compound was classed as inactive.

For the origin of these results see PubChem BioAssay (Tox21).
